We go through 40 compounds from ChEMBL document CHEMBL3433997, “St. Jude Leishmania screening dataset” (2016).

Molecules are shown by their SMILES.

The first experiment deals with Hexose transporter 1 (Plasmodium falciparum) (UniProt O97467). Put plainly: ST_JUDE_LEISH: Cytotoxicity at 2uM final concentration against transgenic Leishmania Mexicana promastigotes LmPfHT that are glucose transport deficient and complemented with the Plasmodium falciparum hexose transporter. Activity is measured by DNA content using SYBR green in vitro. The class given is functional.
As a reminder, the inhibition is the change of the read-out against control, counted positive when it falls. With `O=C(NC(Cc1ccccc1)C(=O)O)c1cc(=O)c2ccccc2o1` (stereo not given), the inhibition turned out to be 1.17%.

With `CC(Cc1ccc(CN(CC(N)=O)Cc2ccc(CC(C)NCCc3cccc(Cl)c3)cc2)cc1)NCCc1cccc(Cl)c1` (stereo not given), the inhibition is -0.2%.

On to `C[C@@H](Nc1nc(NCc2ccccc2)c2sccc2n1)c1ccccc1`, for which the inhibition turned out to be 22.3%.

On to `CCCOc1cc2c(cc1OCCC)C(C=Cc1ccc(Cl)cc1Cl)=NC(C)C2` (stereo not given), for which the inhibition came to 96.7%.

As for `Cc1cc(=O)c2cc(Oc3cccc(OC(F)(F)F)c3)ccc2[nH]1`, the inhibition worked out at 2.75%.

Take `O=C(NC1CCN(c2ncc(C(F)(F)F)cc2Cl)CC1)c1cccs1`: the inhibition was -1.85%.

`CCCCCCCN(Cc1ccc(OC(C)(C)C(=O)OCC)cc1)C(=O)Nc1ccc(Cl)cc1OCC`: the inhibition was found to be 0.95%.

For the compound `CCCn1c(Sc2ccc(C#N)c([N+](=O)[O-])c2)nnc1-c1ccc(OC)cc1`, the inhibition was 0.24%.

Take `CC(C)CCNC(=O)C1Cc2c([nH]c3ccc(Br)cc23)C2(CCN(Cc3ccccc3)CC2)N1` (stereo not given): the inhibition came to 103%.

Consider `COc1ccc(O)c(C(=O)c2cnc3c(c2)c(-c2ccc(F)cc2)c(C#N)c(=O)n3C)c1`, for which the inhibition amounted to 6.89%.

For the compound `O=C(Nc1ccc2c(c1)CCCN2S(=O)(=O)c1cccs1)c1cc([N+](=O)[O-])ccc1Cl`, the inhibition came to 8.25%.

For `C=CCn1ccc2c3c(N)nc(N)nc3ccc21`, the inhibition turned out to be 79.6%.

In the case of `CCN1CCN(CCNc2c3ccccc3nc3ccccc23)CC1`, the inhibition was 80.6%.

For the compound `CCCCCCCc1c(C)nc2cccc(OC)c2c1O`, the inhibition came to 59.4%.

Consider `O=C(Nc1cccc(CN2CCN(C(=O)c3ccccc3)CC2)c1)c1cccs1`, for which the inhibition amounted to 2.87%.

`NC1CCN(c2cnn(Cc3cccc(NC(=O)Nc4ccc(-c5ccccc5)cc4)c3)c(=O)c2Cl)CC1`: the inhibition worked out at 1.72%.

`C=CCc1cccc(OC)c1OCCCON1C(=N)N=C(N)NC1(C)C`: the inhibition was 0.37%.

For the compound `CC(C)(C)c1cc(C(=O)N2CCC(c3ccccn3)CC2)n(Cc2ccccc2)n1`, the inhibition came out at 1.08%.

As to `C=C[C@H]1CN(CCCCCCC)CC[C@H]1CCNc1ccnc2ccc(OC)cc12`, the inhibition was 3.68%.

Regarding `COc1ccc(NC(=O)c2ccc(Br)c(C)c2)cc1N1CCN(Cc2ccccc2)CC1`, the inhibition was determined as 0.13%.

For the compound `CC(C)(CNCc1ccc(F)c(F)c1)c1nc(-c2ccc(Cl)c(O)c2)c(-c2ccncc2)[nH]1`, the inhibition stood at 0.25%.

In the case of `CCOc1cc2ncnc(Nc3ccc(OCc4ccccc4OC)c(OC)c3)c2cc1OCC`, the inhibition is 2.81%.

In the case of `Cc1cc(N2CCCC2)nc(Nc2ccc(NC(=O)CC(C)C)cc2)n1`, the inhibition was determined as 3.11%.

With `O=C(NCCCCN1CCC(c2ccc3c(c2OC(=O)c2ccc(NC(=O)c4ccc(Cl)cc4)cc2)CCCC3)CC1)c1ccc(NC(=O)c2ccc(Cl)cc2)cc1`, the inhibition stood at 0.15%.

For `CCOc1ccccc1C(=O)N1CCc2cc3nccc(N4CCN5CCC[C@H]5C4)c3cc21`, the inhibition was -0.67%.

For the compound `CS(=O)(=O)Nc1ccc2[nH]cc(C3CCN(CC(O)C4CCN(C(=O)/C=C/c5ccc(Cl)c(Cl)c5)CC4)CC3)c2c1` (stereo not given), the inhibition stood at 2.94%.

`COc1ccccc1Cn1ccnc1SCC(=O)Nc1cc(C(F)(F)F)ccc1Cl`: the inhibition is -2.15%.

For the compound `Cc1cc(O)c(C(C)C)cc1C1(c2cc(C(C)C)c(O)cc2C)OC(=O)c2ccccc21`, the inhibition stood at 6.64%.

As for `O=C(NCCCNc1ccc2ccccc2n1)c1cc2c(Cl)cc(Cl)cc2[nH]1`, the inhibition is -0.36%.

For `CCNc1cc(C(=O)N[C@@H](Cc2ccc(Cl)cc2)[C@H](O)CNC2CCCCC2)cc(N2CCCCS2(=O)=O)c1`, the inhibition stood at 1.36%.

`O=C(Nc1cccc(CN2CCCN(CC3CCCCC3)CC2)c1)c1ccc(Cl)c(Cl)c1`: the inhibition stood at 12.2%.

As to `CCOc1ccc(C2CCN(CCCCNC(=O)c3ccc(NC(=O)c4ccc(Cl)cc4)cc3)CC2)c(OCC)c1`, the inhibition is 3.34%.

Take `O=C(Nc1ccc(Cl)cn1)c1sc2ccccc2c1O`: the inhibition is 3.43%.

Consider `CCCc1ccc(NC(=O)c2cccc(CN3CCCN(Cc4cccc(O)c4)CC3)c2)cc1`, for which the inhibition stood at 2.34%.

For the compound `CC(=O)Nc1ccc(CN2CCC(NC(=O)c3ccc(-c4ccc(N(C)C)cc4)s3)CC2)cc1`, the inhibition worked out at 1.82%.

Regarding `O=C(/C=C/c1ccc(Cl)c(Cl)c1)NC1CCN(Cc2cccc(O)c2)CC1`, the inhibition amounted to 4.2%.

As for `CN(C)CCCn1c(N)c(-c2nc3ccccc3[nH]2)c2nc(C#N)c(C#N)nc21`, the inhibition worked out at 2.05%.

Consider `CN(C)c1ccc(OCCCCCCOc2ccccc2)cc1`, for which the inhibition was 1.77%.

Take `COc1cccc(CCc2ccc(O)c3c2C[C@H]2C[C@H]4[C@H](N(C)C)C(O)=C(C(N)=O)C(=O)[C@@]4(O)C(O)=C2C3=O)c1`: the inhibition came to 4.13%.

As for `CCOc1cc(C=NNc2nc(C)cc(-n3nc(C)cc3C)n2)ccc1O`, the inhibition is -0.22%.

For the next experiment, the target named is Glucose transporter (Leishmania mexicana) (UniProt O61059). Briefly: ST_JUDE_LEISH: Cytotoxicity at 2uM final concentration against transgenic Leishmania Mexicana promastigotes LmGT2 that are glucose transport deficient and complemented with the L. Mexicana glucose transporter 2. Activity is measured by DNA content using SYBR green in vitro. The class given is functional.
`O=C(NC(Cc1ccccc1)C(=O)O)c1cc(=O)c2ccccc2o1` (stereo not given): the inhibition was 0.99%.

`CC(Cc1ccc(CN(CC(N)=O)Cc2ccc(CC(C)NCCc3cccc(Cl)c3)cc2)cc1)NCCc1cccc(Cl)c1` (stereo not given): the inhibition is 7.2%.

For the compound `C[C@@H](Nc1nc(NCc2ccccc2)c2sccc2n1)c1ccccc1`, the inhibition turned out to be 8.39%.

As for `CCCOc1cc2c(cc1OCCC)C(C=Cc1ccc(Cl)cc1Cl)=NC(C)C2` (stereo not given), the inhibition is 94.4%.

In the case of `Cc1cc(=O)c2cc(Oc3cccc(OC(F)(F)F)c3)ccc2[nH]1`, the inhibition turned out to be 4.49%.

Consider `O=C(NC1CCN(c2ncc(C(F)(F)F)cc2Cl)CC1)c1cccs1`, for which the inhibition was -3.08%.

As for `CCCCCCCN(Cc1ccc(OC(C)(C)C(=O)OCC)cc1)C(=O)Nc1ccc(Cl)cc1OCC`, the inhibition is 3.11%.

With `CCCn1c(Sc2ccc(C#N)c([N+](=O)[O-])c2)nnc1-c1ccc(OC)cc1`, the inhibition was -0.23%.

On to `CC(C)CCNC(=O)C1Cc2c([nH]c3ccc(Br)cc23)C2(CCN(Cc3ccccc3)CC2)N1` (stereo not given), for which the inhibition came out at 94.2%.

Take `COc1ccc(O)c(C(=O)c2cnc3c(c2)c(-c2ccc(F)cc2)c(C#N)c(=O)n3C)c1`: the inhibition is 4.94%.

In the case of `O=C(Nc1ccc2c(c1)CCCN2S(=O)(=O)c1cccs1)c1cc([N+](=O)[O-])ccc1Cl`, the inhibition turned out to be 3.5%.

As to `C=CCn1ccc2c3c(N)nc(N)nc3ccc21`, the inhibition is 44.1%.

In the case of `CCN1CCN(CCNc2c3ccccc3nc3ccccc23)CC1`, the inhibition is 79%.

Regarding `CCCCCCCc1c(C)nc2cccc(OC)c2c1O`, the inhibition came to 33.9%.

Take `O=C(Nc1cccc(CN2CCN(C(=O)c3ccccc3)CC2)c1)c1cccs1`: the inhibition is 3.92%.

As to `NC1CCN(c2cnn(Cc3cccc(NC(=O)Nc4ccc(-c5ccccc5)cc4)c3)c(=O)c2Cl)CC1`, the inhibition is 2.25%.

For `C=CCc1cccc(OC)c1OCCCON1C(=N)N=C(N)NC1(C)C`, the inhibition was determined as 0.43%.

Consider `CC(C)(C)c1cc(C(=O)N2CCC(c3ccccn3)CC2)n(Cc2ccccc2)n1`, for which the inhibition is -0.6%.

Regarding `C=C[C@H]1CN(CCCCCCC)CC[C@H]1CCNc1ccnc2ccc(OC)cc12`, the inhibition was -1.48%.

For the compound `COc1ccc(NC(=O)c2ccc(Br)c(C)c2)cc1N1CCN(Cc2ccccc2)CC1`, the inhibition was -0.04%.

For `CC(C)(CNCc1ccc(F)c(F)c1)c1nc(-c2ccc(Cl)c(O)c2)c(-c2ccncc2)[nH]1`, the inhibition stood at 0.94%.

In the case of `CCOc1cc2ncnc(Nc3ccc(OCc4ccccc4OC)c(OC)c3)c2cc1OCC`, the inhibition amounted to 0.35%.

On to `Cc1cc(N2CCCC2)nc(Nc2ccc(NC(=O)CC(C)C)cc2)n1`, for which the inhibition worked out at 2.23%.

`O=C(NCCCCN1CCC(c2ccc3c(c2OC(=O)c2ccc(NC(=O)c4ccc(Cl)cc4)cc2)CCCC3)CC1)c1ccc(NC(=O)c2ccc(Cl)cc2)cc1`: the inhibition came to 3.18%.

On to `CCOc1ccccc1C(=O)N1CCc2cc3nccc(N4CCN5CCC[C@H]5C4)c3cc21`, for which the inhibition was -0.44%.

Take `CS(=O)(=O)Nc1ccc2[nH]cc(C3CCN(CC(O)C4CCN(C(=O)/C=C/c5ccc(Cl)c(Cl)c5)CC4)CC3)c2c1` (stereo not given): the inhibition worked out at 3.3%.

On to `COc1ccccc1Cn1ccnc1SCC(=O)Nc1cc(C(F)(F)F)ccc1Cl`, for which the inhibition was -1.55%.

For the compound `Cc1cc(O)c(C(C)C)cc1C1(c2cc(C(C)C)c(O)cc2C)OC(=O)c2ccccc21`, the inhibition worked out at 6.75%.

Take `O=C(NCCCNc1ccc2ccccc2n1)c1cc2c(Cl)cc(Cl)cc2[nH]1`: the inhibition was 2.17%.

For `CCNc1cc(C(=O)N[C@@H](Cc2ccc(Cl)cc2)[C@H](O)CNC2CCCCC2)cc(N2CCCCS2(=O)=O)c1`, the inhibition is 1.39%.

Turning to `O=C(Nc1cccc(CN2CCCN(CC3CCCCC3)CC2)c1)c1ccc(Cl)c(Cl)c1`, the inhibition came out at 10.5%.

`CCOc1ccc(C2CCN(CCCCNC(=O)c3ccc(NC(=O)c4ccc(Cl)cc4)cc3)CC2)c(OCC)c1`: the inhibition is 2.91%.

`O=C(Nc1ccc(Cl)cn1)c1sc2ccccc2c1O`: the inhibition is 0.99%.

As for `CCCc1ccc(NC(=O)c2cccc(CN3CCCN(Cc4cccc(O)c4)CC3)c2)cc1`, the inhibition is 0.71%.

For `CC(=O)Nc1ccc(CN2CCC(NC(=O)c3ccc(-c4ccc(N(C)C)cc4)s3)CC2)cc1`, the inhibition was 2.63%.

On to `O=C(/C=C/c1ccc(Cl)c(Cl)c1)NC1CCN(Cc2cccc(O)c2)CC1`, for which the inhibition is -2.96%.

As for `CN(C)CCCn1c(N)c(-c2nc3ccccc3[nH]2)c2nc(C#N)c(C#N)nc21`, the inhibition was -0.05%.

Take `CN(C)c1ccc(OCCCCCCOc2ccccc2)cc1`: the inhibition is 1.98%.

As for `COc1cccc(CCc2ccc(O)c3c2C[C@H]2C[C@H]4[C@H](N(C)C)C(O)=C(C(N)=O)C(=O)[C@@]4(O)C(O)=C2C3=O)c1`, the inhibition is 1.64%.

In the case of `CCOc1cc(C=NNc2nc(C)cc(-n3nc(C)cc3C)n2)ccc1O`, the inhibition was found to be 3.45%.
